For 7 molecules, Potency results are on record in PubChem BioAssay (Tox21).

Test [1] is described as follows: Nuclear factor erythroid 2-related factor 2/antioxidant responsive element (Nrf2/ARE) small molecule agonists: qHTS cell viability counter screen in human keratinocytes (AID 1919968; active = well fitted cell-killing curve with a large enough effect in the repeat runs; also: nearly all actives have a fitted effect of over 55% in size). Put shortly: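 Parallel cytotoxicity read: KeratinoSens HaCaT cells, compound treatment 23 h, viability by CellTiter-Fluor fluorescence 1 h post-reagent.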
In general terms: qHTS replaces the single test concentration by a dilution series.

The nature of test [2]: Nuclear factor erythroid 2-related factor 2/antioxidant responsive element (Nrf2/ARE) small molecule agonists: luciferase reporter gene qHTS assay in human keratinocytes (AID 1919969). Also: nearly all actives have a fitted effect of over 35% in size.
In test [3] the target is Gonadotropin-releasing hormone receptor (Homo sapiens) (UniProt P30968). In words: Human gonadotropin-releasing hormone receptor (GnRHR) small molecule agonists, calcium flux assay in GnRHR-HEK293 cells (AID 1920063). Also: nearly all actives have a fitted effect of over 35% in size. The procedure, abridged: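 Calcium flux, agonist mode, human GnRHR stably integrated in HEK293; dye 1 h at 37 C before compound; Ex/Em=480/540 kinetic read, 3 min; 15 concentrations, triplicate.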
For orientation: Calcium flux is commonly read through the fluorescence of an indicator in the cells.

Test [4] is described as follows: G protein-coupled receptor (GPCR) small molecule agonists, calcium flux assay: HEK293 wild type cell line counter screen (AID 1920065). The procedure, abridged: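 Non-specific calcium responders were flagged by adding DMSO-dissolved compounds to dye-loaded cells and reading 480/540 nm fluorescence each second for 3 min; ATP served as positive control.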
Test [5] is described as follows: p53 small molecule agonists, cell-based qHTS assay with human liver microsomes (AID 1963577).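 Also: p53 response element beta-lactamase reporter cells with liver microsomes plus NADPH.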 Put shortly: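 With metabolic activation: human liver microsomes (0.5 mg/mL final) plus NADPH (0.5 mg/mL final) added alongside compounds to p53RE-bla cells; 16 h 37 C exposure; beta-lactamase read by LiveBLAzer fluorescence.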
The nature of test [6]: p53 small molecule agonists, cell-based qHTS assay with rat liver microsomes (AID 1963578). Put shortly:
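Metabolic activation by rat liver microsomes and NADPH, each 0.5 mg/mL final, added right after compounds to p53RE-bla reporter cells (4,000/well, plated 5 h earlier). 16 h at 37 C, then LiveBLAzer substrate for 2 h at room temperature in the dark; fluorescence read-out.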

Test [7] can be described thus: p53 small molecule agonists, cell-based qHTS assay with human liver microsomes: qHTS cell viability counter screen (AID 1963579). Also: nearly all actives have a fitted effect of over 45% in size. The procedure, abridged:
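Metabolic activation used human liver microsomes and NADPH, both 0.5 mg/mL final, over 16 hours at 37 C on p53RE-bla cells (4,000/well). Cytotoxicity measured by CellTiter-Glo luminescence, 30 min at room temperature.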

A short description of test [8]: p53 small molecule agonists, cell-based qHTS assay with rat liver microsomes: qHTS cell viability counter screen (AID 1963580). Also: nearly all actives have a fitted effect of over 45% in size. Put shortly: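 Cytotoxicity counter screen: intracellular ATP measured by CellTiter-Glo luminescence in the same wells as the beta-lactamase reporter read, on HCT-116 p53RE-bla cells exposed 16 h at 37 C to compounds with rat liver microsomes and NADPH, each 0.5 mg/mL final.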

Test [9] can be described thus: p53 small molecule agonists, cell-based qHTS assay: qHTS cell viability counter screen (AID 1963581). Also: nearly all actives have a fitted effect of over 45% in size. Put shortly:
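Multiplexed with the reporter read, a CellTiter-Glo step (30 min, room temperature) gauges ATP-based viability of HCT-116 p53RE-bla cells after 16 h compound incubation at 37 C.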

A short description of test [10]: p53 small molecule agonists, cell-based qHTS assay (AID 1963582; active = well fitted activation curve with a large enough effect in the signal ratio in the repeat runs, not every such curve was filed as active; the % refers to the signal ratio). The procedure, abridged:
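Beta-lactamase reporter cells (p53RE-bla) treated with compounds for 16 h at 37 C; FRET substrate, 2 h, room temperature; fluorescence intensity.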

Test [11] has as its target 5-hydroxytryptamine receptor 2A (Homo sapiens) (UniProt P28223). Nature of the test: 5-hydroxytryptamine receptor 2A (HTR2A) small molecule antagonists, cell-based qHTS assay (AID 1963586). Also: nearly all actives have a fitted effect of over 45% in size. Put shortly: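 CHO cells stably expressing human HTR2A were plated for 18 h at 37 C, then loaded with calcium dye for 1 h. Compounds were preincubated 5 min at room temperature before DOI (4 nM solution) was added. Kinetic fluorescence was read for 3 min.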

Test [12] has the same target. Nature of the test: 5-hydroxytryptamine receptor 2A (HTR2A) small molecule agonists, cell-based qHTS assay (AID 1963587). Also: nearly all actives have a fitted effect of over 30% in size. Put shortly:
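CHO cells stably expressing human HTR2A, plated 18 h, loaded with calcium dye 1 h at 37 C. Agonist mode: compounds added and intracellular calcium fluorescence recorded kinetically for 2 min at 1 sec intervals.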

Test [13] addresses Muscarinic acetylcholine receptor M1 (Homo sapiens) (UniProt P11229). In words: Cholinergic receptor muscarinic 1 (CHRM1) small molecule antagonists, cell-based qHTS assay (AID 1963588). Also: nearly all actives have a fitted effect of over 40% in size. Also: potency is read from the fitted curve at half-maximal effect. Put shortly:
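Compounds were tested at 15 concentrations in three independent runs. Dye-loaded CHRM1-CHO cells were exposed 5 min at room temperature before stimulation by acetylcholine added at 50nM. Intracellular calcium was read kinetically on FDSS for 3 min.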

Test [14] shares this target. Nature of the test: Cholinergic receptor muscarinic 1 (CHRM1) small molecule agonists, cell-based qHTS assay (AID 1963589). Also: nearly all actives have a fitted effect of over 35% in size. The procedure, abridged:
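qHTS, 15-point titration, 3 independent runs: compounds pin-transferred onto dye-loaded CHRM1-CHO cells (human M1), calcium fluorescence followed every second to detect agonism.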

Test [15] is described as follows: cAMP Responsive Elements (CRE) small molecule agonists, cell-based qHTS assay (AID 1963590). The procedure, abridged: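 Quantitative HTS for CRE agonists: HEK 293T CRE-bla cells, overnight plating, 3 h compound incubation at 37 C/5% CO2, then 2 h room-temperature LiveBLAzer B/G FRET substrate loading.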
A short description of test [16]: cAMP Responsive Elements (CRE) small molecule antagonists, cell-based qHTS assay (AID 1963591; active = well fitted inhibition curve with a large enough effect in the signal ratio in the repeat runs, not every such curve was filed as active; the % refers to the signal ratio). The procedure, abridged:
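Fluorescence intensity from cleaved LiveBLAzer B/G substrate (2 h, room temperature) quantified CRE-bla activity in HEK 293T cells exposed 3 h to compound with 0.25 uM final NKH477.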

Test [17] addresses Beta-2 adrenergic receptor (Homo sapiens) (UniProt P07550). Nature of the test: Adrenergic beta2 receptor (ADRB2) small molecule agonists, cell-based qHTS assay (AID 1963593).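 Also: CHO cells stably overexpressing human ADRB2.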 The procedure, abridged: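 CHO cells stably over-expressing ADRB2 were plated overnight at 37C, then dosed with compounds plus a stimulation mix containing 100uM IBMX and 25uM Ro-20-1724 for 0.5hr at room temperature. cAMP was measured by HTRF competition, 1hr.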

The target of test [18] is D(2) dopamine receptor (Homo sapiens) (UniProt P14416). Nature of the test: Dopamine D2 receptor (DRD2) small molecule agonists, cell-based qHTS assay (AID 1963594). Also: nearly all actives have a fitted effect of over 35% in size. The procedure, abridged:
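HEK293 cells stably expressing human DRD2, pre-treated with PDE inhibitor Ro20-1724 (0.1 mM final) and compound 10 min at room temperature, then stimulated with NKH477 (200nM […]) for 30 min. cAMP read by HTRF (665/620 nm).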

Test [19] shares this target. Nature of the test: Dopamine D2 receptor (DRD2) small molecule antagonists, cell-based qHTS assay (AID 1963595; active = well fitted inhibition curve with a large enough effect in the signal ratio in the repeat runs, with a control signal flat; the % refers to the signal ratio). The procedure, abridged: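 Readout: HTRF cAMP, cAMP-d2 competing with cellular cAMP for anti-cAMP cryptate, read after 1 h. Cells: DRD2-HEK293. Conditions: 0.1 mM Ro20-1724, 12 nM quinpirole, 200 nM NKH477, 30 min RT.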
In test [20] the target is Beta-2 adrenergic receptor (Homo sapiens) (UniProt P07550). In words: Adrenergic beta2 receptor (ADRB2) small molecule antagonists, cell-based qHTS assay (AID 1963592). Also: series mostly up to about 92 µM; nearly all actives have a fitted effect of over 50% in size. Put shortly:
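Assay format: CHO-ADRB2 cells, 18-20hr seeding at 37C/5% CO2, then compound plus 1nM isoproterenol agonist mix for 0.5hr RT. Homogeneous time-resolved fluorescence cAMP detection after 1hr, expressed as 665/615 nm ratio.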

Inconclusive results are not listed. Activity calls are given as the source filed them. Unless noted, calls follow the shape of the full dose curve.

Chain of D(2) dopamine receptor (Homo sapiens) (P14416 whole entry, looked up): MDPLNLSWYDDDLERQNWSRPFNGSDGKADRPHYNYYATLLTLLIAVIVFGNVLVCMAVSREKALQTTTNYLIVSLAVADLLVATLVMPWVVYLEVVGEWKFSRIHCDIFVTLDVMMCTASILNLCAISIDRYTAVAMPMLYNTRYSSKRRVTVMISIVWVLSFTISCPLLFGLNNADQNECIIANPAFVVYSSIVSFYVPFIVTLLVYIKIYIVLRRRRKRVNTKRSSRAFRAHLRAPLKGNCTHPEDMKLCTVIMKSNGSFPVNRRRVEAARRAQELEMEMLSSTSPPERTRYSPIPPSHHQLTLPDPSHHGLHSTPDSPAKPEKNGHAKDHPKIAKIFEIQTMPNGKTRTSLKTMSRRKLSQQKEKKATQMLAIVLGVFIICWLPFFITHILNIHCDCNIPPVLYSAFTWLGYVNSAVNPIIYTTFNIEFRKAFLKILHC
Chain of Muscarinic acetylcholine receptor M1 (Homo sapiens) (P11229 whole entry, looked up): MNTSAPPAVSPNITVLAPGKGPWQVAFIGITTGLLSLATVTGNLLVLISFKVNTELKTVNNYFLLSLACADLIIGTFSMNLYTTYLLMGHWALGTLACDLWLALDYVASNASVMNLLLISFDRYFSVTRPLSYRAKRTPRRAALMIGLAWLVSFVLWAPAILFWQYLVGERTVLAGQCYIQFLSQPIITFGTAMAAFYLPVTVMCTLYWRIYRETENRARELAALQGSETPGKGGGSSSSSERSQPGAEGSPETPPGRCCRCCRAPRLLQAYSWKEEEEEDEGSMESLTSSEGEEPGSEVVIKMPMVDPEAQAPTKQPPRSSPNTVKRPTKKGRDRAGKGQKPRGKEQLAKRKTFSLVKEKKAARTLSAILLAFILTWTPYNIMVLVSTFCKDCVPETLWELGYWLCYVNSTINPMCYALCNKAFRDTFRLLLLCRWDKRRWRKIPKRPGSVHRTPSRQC
Chain of 5-hydroxytryptamine receptor 2A (Homo sapiens) (P28223 whole entry, looked up): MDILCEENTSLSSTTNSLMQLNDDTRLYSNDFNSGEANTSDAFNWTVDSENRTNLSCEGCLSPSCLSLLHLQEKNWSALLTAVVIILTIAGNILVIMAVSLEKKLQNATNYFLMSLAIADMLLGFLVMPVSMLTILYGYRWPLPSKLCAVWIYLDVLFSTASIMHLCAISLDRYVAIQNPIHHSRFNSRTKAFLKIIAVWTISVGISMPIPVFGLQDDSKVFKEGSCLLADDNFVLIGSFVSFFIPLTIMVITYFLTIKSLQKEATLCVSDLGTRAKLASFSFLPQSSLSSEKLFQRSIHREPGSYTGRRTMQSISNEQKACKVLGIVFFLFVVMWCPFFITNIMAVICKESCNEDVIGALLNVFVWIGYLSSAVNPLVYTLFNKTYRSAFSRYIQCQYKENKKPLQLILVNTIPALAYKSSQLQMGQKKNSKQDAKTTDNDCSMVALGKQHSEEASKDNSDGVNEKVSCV
Chain of Beta-2 adrenergic receptor (Homo sapiens) (P07550 whole entry, looked up): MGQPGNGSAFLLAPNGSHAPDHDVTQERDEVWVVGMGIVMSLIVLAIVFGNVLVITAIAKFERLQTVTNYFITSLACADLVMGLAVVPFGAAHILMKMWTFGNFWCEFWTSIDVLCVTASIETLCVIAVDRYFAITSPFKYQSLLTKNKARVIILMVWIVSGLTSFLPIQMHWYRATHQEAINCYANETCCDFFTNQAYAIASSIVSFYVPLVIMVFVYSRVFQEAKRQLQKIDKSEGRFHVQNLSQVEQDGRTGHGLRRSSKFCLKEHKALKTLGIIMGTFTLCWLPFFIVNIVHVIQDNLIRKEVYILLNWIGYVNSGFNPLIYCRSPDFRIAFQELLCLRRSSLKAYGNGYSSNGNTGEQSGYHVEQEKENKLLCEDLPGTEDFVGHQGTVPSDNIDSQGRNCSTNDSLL
Chain of Gonadotropin-releasing hormone receptor (Homo sapiens) (P30968 whole entry, looked up): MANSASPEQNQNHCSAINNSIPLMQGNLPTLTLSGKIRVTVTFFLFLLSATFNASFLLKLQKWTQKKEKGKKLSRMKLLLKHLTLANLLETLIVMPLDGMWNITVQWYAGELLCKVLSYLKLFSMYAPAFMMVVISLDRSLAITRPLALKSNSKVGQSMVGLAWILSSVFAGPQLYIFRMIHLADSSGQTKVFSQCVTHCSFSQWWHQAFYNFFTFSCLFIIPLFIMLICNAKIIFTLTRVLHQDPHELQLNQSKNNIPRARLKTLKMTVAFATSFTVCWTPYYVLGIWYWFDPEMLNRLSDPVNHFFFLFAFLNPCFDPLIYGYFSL

Turning to `C=CC(=O)CCCCC`, the Potency result in test [1], in test [2], in test [3], in test [4], in [5] and in [6] was “inactive” in each case. Further, the Potency entry in test [7], in test [8], in test [9], in [10], in test [11] and in test [12] was “inactive” throughout. Also, the Potency entry in test [13], in test [14], in test [15], in [16], in test [17] and in [18] was “inactive” in each case. Further, in test [19], the Potency result was “inactive”.

For the molecule `CC(C)=CCC/C(C)=C/C(=O)O`, the Potency result in test [1], in test [2], in [3], in test [4], in test [5] and in test [6] was “inactive” throughout. Moreover, the Potency entry in test [7], in test [8], in [9], in test [10], in test [11] and in test [12] was “inactive” throughout. Besides, the Potency entry in test [13], in test [14], in test [15], in test [16], in [20] and in test [17] was “inactive” each time. Also, the Potency entry in test [18] and in test [19] was “inactive” each time.

For the molecule `CCOC(=O)CC(C(C)=O)C(C)=O`, the Potency result in test [1], in [2], in [3], in [4], in test [5] and in test [6] was “inactive” in each case. Also, the Potency result in [7], in [8], in [9], in test [10], in test [11] and in test [12] was “inactive” each time. For the same molecule, the Potency result in test [13], in test [14], in test [15], in test [16], in test [20] and in test [17] was “inactive” throughout. Besides, the Potency entry in test [18] and in [19] was “inactive” in each case.

On to `CC(S)C(=O)NCC(=O)O` (stereo not given), for which the Potency entry in test [1], in test [2], in test [3], in test [4], in test [5] and in test [6] was “inactive” throughout. Further, the Potency result in [8], in test [9], in test [10], in test [11], in test [12] and in [13] was “inactive” each time. The Potency result in test [14], in test [15], in [16], in test [20], in test [17] and in test [18] was “inactive” each time. Also, in test [19], the Potency entry is “inactive”.

With `Cc1ccccc1C`, the Potency result in [1], in test [2], in [3], in [4], in test [5] and in test [6] was “inactive” throughout. Besides, the Potency entry in [7], in test [8], in test [10], in [11], in test [12] and in [14] was “inactive” in each case. In addition, the Potency result in test [15], in test [16], in test [20], in [17], in [18] and in [19] was “inactive” in each case. Also, the Potency in [13] is 1.5 nM (active).

In the case of `CC(COCC(C)OC(=O)c1ccccc1)OC(=O)c1ccccc1` (stereo not given), the Potency entry in test [1], in test [2], in test [3], in [4], in test [7] and in test [8] was “inactive” in each case. The Potency result in test [9], in test [11], in test [12], in test [13], in [14] and in test [15] was “inactive” each time. Further, the Potency entry in [16], in test [20], in test [17], in test [18] and in test [19] was “inactive” each time.

Regarding `Cc1c(N)cccc1C(F)(F)F`, the Potency entry in test [1], in test [2], in test [3], in test [4], in [5] and in test [6] was “inactive” each time. In addition, the Potency entry in test [9], in [10], in test [11], in test [12], in [13] and in test [15] was “inactive” throughout. In addition, the Potency entry in [16], in [20], in [18] and in [19] was “inactive” each time.
